Results: PubChem BioAssay (NCI)
About 79,000 compounds went through this panel and 15% of them were active in at least one assay; those are over-represented in the sample as a whole. Activity calls are given as the source filed them. No stated cut-off is given here; in the data, active means growth inhibition above about 70%; inactive means the rest.

Assay: NCI Yeast Anticancer Drug Screen. Data for the mlh1 rad18 strain (AID 175)
Settings: S. cerevisiae mlh1 rad18 strain growth inhibition; at 50.0 µM (retest, dose inferred, filed as 5.0); active compounds read high
Outline: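 In this whole-cell yeast screen, a strain with altered DNA damage repair is challenged with compound, and its growth is measured against matched vehicle-treated controls.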

SMILES	growth inhibition
O=[N+]([O-])c1cccc(S(=O)(=O)N/N=C/c2cc(I)cc([N+](=O)[O-])c2O)c1	8% (inactive)
COc1cc(N=Nc2cccc(S(N)(=O)=O)c2)c2ccccc2c1N	98% (active)
O=S(=O)(c1ccc(O)cc1)c1ccc(Cl)cc1	79% (active)
C[N+](C)=c1ccc2nc3c(cc(NCCCNc4cc5oc6cc(=[N+](C)C)ccc-6nc5c5ccccc45)c4ccccc43)oc-2c1	74% (active)
CC(C)(C)C(=O)/C=C/c1ccc2ccccc2n1	-120% (inactive)
CSc1ccc(/C=N/NC(N)=S)cc1	1% (inactive)
CN(C)c1ccc(/C=C(\C#N)c2c(F)cccc2F)cc1	-1% (inactive)
O=C(/C=C\c1ccccc1)N1c2ccccc2CC1c1c[nH]c2ccccc12 (stereo not given)	11% (inactive)
COc1cccc(C2c3cc4c(cc3OC(Nc3ccccc3)C2C)OCO4)c1O (stereo not given)	97% (active)
CC(/C=C/c1cccs1)=N\C(=S)NC(N)=S	12% (inactive)
C=C1C(=O)O[C@H]2[C@H](OC(C)=O)[C@@H](C)CCC/C(C)=C/CC[C@@]3(C)O[C@@H]3C[C@@H]12	99% (active)
CC(=O)O/C=C\COC(C)=O	6% (inactive)
Cn1cc(NC(=O)c2cc(NC(=O)CCCCCCCCC(=O)Nc3cc(C(=O)Nc4cc(C(=O)NCCC(N)N)n(C)c4)n(C)c3)cn2C)cc1C(=O)NCCC(=N)N	97% (active)
CCCCCCCNCCCCCC	94% (active)
Cc1ccc(S(=O)(=O)N(c2ccccc2-c2ccccc2)C(C)C(=O)O)cc1 (stereo not given)	87% (active)
CCCN1C(=O)c2ccccc2C1=O	0% (inactive)
CCC(CC)COC(=O)c1ccc(O)c(O)c1	99% (active)
COc1ccc(C2SCC(=O)N2c2nncs2)cc1 (stereo not given)	5% (inactive)
O=NN(CCCl)C(=O)Oc1cc(Cl)c(Cl)cc1Cl	99% (active)
O=C(c1ccccc1)c1ccccc1S(=O)(=O)Nc1ccccc1	87% (active)

SMILES	growth inhibition
O=S(O)CCCCCSSc1ccccc1	31% (inactive)
Cc1ccc(C)c(N2C(=O)C(=O)C(c3nc4ccccc4o3)/C(=N\NC(=O)c3ccccc3O)C2=O)c1 (stereo not given)	7% (inactive)
Nc1ccc2ccccc2c1Cc1c(O)ccc2ccccc12	88% (active)
CN(C)CCC(=O)C(=Cc1cc(Cl)cc(Cl)c1)C(=O)CCN(C)C	97% (active)
COC(=O)c1c(C(N)=O)c(C)n(NC(=O)c2ccccc2)c1C	0% (inactive)
O=C(O)/C(=C/c1c(O)ccc2ccccc12)c1csc(-c2nc(/C(=C\c3c(O)ccc4ccccc34)C(=O)O)cs2)n1	68% (inactive)
O=C(O)c1c2c(cc3c1CC1(Cc4cc5c(cc4C1=O)CCC5)C3)CCC2 (stereo not given)	55% (inactive)
CCc1cccc(C(C)(C)C)c1NC(=S)N/C=C(\c1ccccc1)S(=O)Cc1ccccc1 (stereo not given)	62% (inactive)
O=[N+]([O-])c1ccc(N/N=C/COCCO)c([N+](=O)[O-])c1	8% (inactive)
O=C(O)CSc1nc(-c2ccccc2)c(-c2ccccc2)n1-c1ccccn1	6% (inactive)
C[C@]12CCC(=O)C=C1CC[C@@H]1[C@@H]2[C@@H](O)C[C@@]2(C)[C@H]1CC[C@]2(O)C(=O)COC(=O)C1CCCC1	-16% (inactive)
C[C-](O)O.O/C(=C\[C-](O)c1ccccc1)c1ccccc1.O/C(=C\[C-](O)c1ccccc1)c1ccccc1.[Nd+3] (stereo not given)	30% (inactive)
[Cl][Pt+2]([Cl])([Cl])[Cl].[NH-]CC1(C[NH-])CCCC1	98% (active)
CSc1ccc2c(c1)S[S@@](=O)N2	38% (inactive)
O=S=C(c1ccccc1)N(Cc1ccccc1)Cc1ccccc1	95% (active)
NNc1c(Cl)c(F)c(Cl)c(F)c1Cl	24% (inactive)
Cc1ccc(C)c(N2C(=O)C(=O)C(c3nc4ccccc4o3)C(=O)C2=O)c1	98% (active)
NC(=S)N/N=C/c1ccc(Cl)s1	44% (inactive)
O=c1[nH]ccc(CNC23CC4CC(CC(C4)C2)C3)c1O	38% (inactive)
CN(C)CCSc1cc(-c2ccccc2)c2ccccc2n1	92% (active)
